This is an account of results in PubChem BioAssay (NCI).

Structures are written as SMILES. About 83,000 compounds went through this panel and 20% of them were active in at least one assay; those are over-represented in the sample as a whole.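 How to read the values: 0–100, growth inhibition (40 = 60% inhibited); 0, no net growth; -100 to 0, cell death (-40 = 40% of starting cells died; -100 = all dead).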 Values without a mark were called inactive. The source made the active and inactive calls.

This assay has as its system RPMI-8226 leukemia. Description: NCI-60 one-dose screen, 48 h (100 = growth as untreated, 0 = no growth, -100 = all killed). The note with it: 10 µM unless noted. The method, then: Growth inhibition of the RPMI-8226 human tumor cell line is measured as a screen for anti-cancer activity. Cells are grown in 96 well plates and exposed to the test compound for 48 hours. Compounds are tested at a single concentration, which is 10^-5 M for most compounds. The reported endpoint is percent growth (GI% or GIPRCNT), where numbers from 0 - 100% represent growth inhibition, and numbers from -100% - 0 represent cell death. For example, a value of 40 represents 60% growth inhibition. A value of 0 means no net growth occurred over the course of the experiment. A value of -40 indicates 40% of cells at the beginning of the experiment died by the end of the experiment. A value of -100 means all cells are dead at the end of the experiment.
NCI-60 Human Tumor Cell Lines Screen was performed using the standard one-dose NCI protocol, which is described in more detail at https://dtp.cancer.gov/discovery_development/nci-60/default.htm.
Compounds with GIPRCNT values below 10 were considered active. Activity score was based on GIPRCNT using the following formula: […]
Score is 0 for GIPRCNT values of 100 or above, 50 for GIPRCNT values of 0, and 100 for GIPRCNT values of -100.
On to `CCOP(=O)(Cc1ccc(C#N)cc1)OCC`, for which the growth was 103%.
In the case of `C=C(C)[C@@]12OC3(/C=C/C=C/CCCCC)O[C@@H]1[C@@H]1[C@@H]4O[C@]4(CO)[C@@H](O)[C@]4(O)C(=O)C(C)=C[C@H]4[C@@]1(O3)[C@H](C)[C@H]2OC(=O)c1ccccc1` it was 66.4%.
For the molecule `O=[N+]([O-])c1ccc([Se]C2CCCCC2Cl)c([N+](=O)[O-])c1` (stereo not given), the growth was 82.8%.
Under `O=C(O)c1c(Cl)n(Cc2ccc(O)cc2)c2ccc(O)cc12` stands 70.9%; under `C[C@@]12CC=C3c4nc(Nc5cccc(O)c5)sc4CC[C@]3(C)[C@H]1CC[C@]1(C)C(=O)CC[C@@H]21`, -13.6% (active).
Regarding `CCn1c2ccccc2c2cc(C(=O)c3cccc4c3CCCN4)ccc21`, the growth is 112%.
For the molecule `COC(=O)CC[C@H](Cc1ccccc1)NC(=O)c1csc([C@@H](C[C@H](C(C)C)N(C)C(=O)[C@@H](NC(=O)[C@H]2CCCCN2C)C(C)C)OC(C)=O)n1`, the growth was 37.3%.
Under `CCOC(=O)N[C@H]1CCc2c(Br)c(OC)c(OC)c(OC)c2-c2ccc(SC)c(=O)cc21` stands -6.15% (active); under `C[CH2][Sn]([Cl])([Cl])[CH2]C.Oc1ccccc1C=NCCN=Cc1ccccc1O`, 91.9%; under `CCCCCCCC(=O)OCC(=O)[C@]1(O)Cc2c(O)c3c(c(O)c2[C@@H](OC2CC(N)C(O)C(C)O2)C1)C(=O)c1c(OC)cccc1C3=O` (stereo not given in full), -73.6% (active).
In the case of `COc1ccc(/C=C\c2cc(OC)c(OC)c(OC)c2)cc1NC(=O)/C=C/c1ccc(OC)c(OC)c1` it was 53.6%; in that of `Brc1ccc2c(c1)c(-c1nc(-c3c[nH]c4ncccc34)cs1)cn2CCN1CCCCC1`, 51.2%; in that of `O=C(O)c1ccc([S-])cc1.[Au+].c1ccc(CN2[CH-]N(Cc3ccccc3)C(c3ccccc3)=C2c2ccccc2)cc1`, -11% (active).
Under `Clc1cccc(NCOOC2(OOCNc3cccc(Cl)c3)CCCCCC2)c1` stands 91.9%; under `CC(=O)O[C@H](C[C@H](C(C)C)N(C)C(=O)[C@@H](NC(=O)[C@H]1CCCCN1C)C(C)C)c1nc(C(=O)NC2CCC(C(=O)O)CC2)cs1` (stereo not given in full), 23.8%.
With `O=C(CC1(O)C(=O)N(Cc2ccccc2)c2ccc(Cl)cc21)c1ccc(C(=O)NCC2CCC3(CC2)OOC2(CCCCC2)OO3)cc1` (stereo not given), the growth was -27.7% (active).
Consider `CN1C(=O)C(=Cc2cn(Cc3ccccc3)c3ccccc23)C(=O)N(C)C1=O`, for which the growth is 35.9%.
In the case of `C/C(=C\c1ccn(-c2ccc(N)c(F)c2)n1)[C@@H]1C[C@@H]2O[C@]2(C)CCC[C@H](C)[C@H](O)[C@@H](C)C(=O)C(C)(C)[C@@H](O)CC(=O)O1` it was 8.95% (active); in that of `O=C1C2CC=CCC2C(=O)N1SC(Cl)(Cl)Cl` (stereo not given), 33.1%.
For the molecule `Fc1ccc(C2=CCNCC2)cc1`, the growth was 122%.
Under `CC(=O)c1ccc(C(=O)NCC2CCC3(CC2)OOC2(CCCCC2)OO3)cc1` stands 69.3%; under `COc1cccc2c1c(C(=O)C(=O)Nc1ccn[nH]1)cn2Cc1ccc(F)cc1`, 96.8%; under `CC[C@H](C)[C@@H]([C@@H](CC(=O)N1CCC[C@H]1[C@H](OC)[C@@H](C)C(=O)N[C@H](C)[C@@H](O)c1ccccc1)OC)N(C)C(=O)[C@@H](NC(=O)[C@@H](NC)C(C)C)C(C)C`, 26.5%.
As to `CCC(CC)CC1(C)CC2(C)CCOC2OO1` (stereo not given), the growth was 103%.
On to `CC(=O)O[C@H]1CC[C@]2(C)[C@H]3CC[C@]4(C)[C@@H](OC(C)=O)CC[C@H]4[C@@H]3[C@@H](C)[C@]2(O)C1`, for which the growth is 100%.
Regarding `c1ccc(Nc2nc(-c3ccccc3)c[se]2)cc1`, the growth is 86.6%.
In the case of `COC(=O)[C@]12CCC(C)(C)C[C@H]1[C@H]1C(=O)C[C@@H]3[C@@]4(C)C[C@@]5(CC(C)(C)[C@@H]4CC[C@@]3(C)[C@]1(C)CC2)OO[C@@](C)(C(F)(F)F)O5`, the growth is 90.3%.
In the case of `CC(C)=CC1C(C(=O)OCc2cccc(Oc3ccccc3)c2)C1(C)C` (stereo not given) it was 91.7%; in that of `Cc1cc(N(CCCl)CCCl)ccc1C=Nc1cccnc1`, 78.3%; in that of `CC(C)(C)N1CC1C#N` (stereo not given), 99.2%.
Take `CC(=O)O[C@H]1CC[C@H]2[C@@H]3CC=C4c5nc(-c6ccccc6)sc5CC[C@]4(C)[C@H]3CC[C@]12C`: the growth was -37.3% (active).
With `CN(C)C(=O)Oc1ccccc1-c1ccccc1`, the growth was 104%.
In the case of `O=C(N/N=C/c1ccc(N(CCCl)CCCl)cc1)c1cccc2ccccc12` it was 73.9%; in that of `COC[C@@H]1C[C@@]2(C)[C@@H](CC[C@@H]3[C@@H]2CC[C@@]2(C)[C@H]3CC[C@]2(C)O)CC1=O`, 84.5%; in that of `COc1ccc2c(c1)c(-c1nc(-c3c[nH]c4ncccc34)cs1)cn2CCN1CCOCC1`, 22.3%.
In the case of `O=C1NC(=O)C(=Cc2ccc(OCCCCC3CCCCC3)c(Cl)c2)C(=O)N1` it was 97.7%.
Under `CC12CCC=CC1CCC1C2CCC2(C)C(c3ccc(=O)oc3)CCC12O` (stereo not given) stands -14.1% (active); under `C1CCC([PH+](C2CCCCC2)C2CCCCC2[PH+](C2CCCCC2)C2CCCCC2)CC1.[Au].[CH-]1CCCCC1CC1CCCC[N-]1` (stereo not given), -8.82% (active); under `c1cc2c(c3c1CCNC3)OCO2`, 109%.
Regarding `Clc1cccc(Cl)c1Cl`, the growth is 110%.
